# Only some compounds are listed: those with a hit (about 7.2% of all), similar ones and a draw of the others.
# ERK AVP block: blocks ERK signaling stimulated by vasopressin | HEK293-V1b, vasopressin-stimulated pERK AlphaScreen | Potency, µM (top dose mostly 57.5 µM), for the others: top-dose activity, negative = inhibition, actives largely listed as inhibitors | actives 0.99% (n = 72,000); further: potency means the concentration at half of the fitted maximal effect; on the % scale 0 is the no-effect control and ±100 the full control effect; nearly all actives have a fitted effect of over 55% in size
#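 Phosphorylated ERK1/2 detected via AlphaScreen bead proximity in lysates of V1b-expressing HEK293 cells given 25 nM vasopressin for 5 min after 30 min compound exposure (37 °C). AC50 from Hill equation; basal DMSO 0%, vasopressin 100%.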
# FLuc inh: blocks Photinus pyralis firefly luciferase activity | purified firefly luciferase, luminescence, 8 min | Potency, µM (top dose mostly 57.1 µM), for the others: at the top dose activity change, negative = inhibition, usual class: inhibitors | actives 2.2% (n = 72,000); further: potency means the concentration at half of the fitted maximal effect; on the % scale 0 is the no-effect control and ±100 the full control effect; nearly all actives have a fitted effect of over 40% in size
#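 Compounds were tested as concentration series (qHTS) against purified P. pyralis luciferase with luciferin and 10 uM ATP in 50 mM imidazole pH 7.2, 50 mM KCl, 7 mM MgCl2, 0.01% Tween 20, 0.05% BSA. Luminescence was read after 8 min at ambient temperature.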
# Tau fil binding: tau filament binding. actives 2% (n = 71,000). AID 596. recombinant tau filaments, thioflavin S fluorescence, 15 h; filaments grown with octadecylsulfate alongside compound. P10636. Potency, µM (highest dose often 57.1 µM), for the others: at the highest dose activity change, negative = inhibition;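 further: potency means the concentration at half of the fitted maximal effect; on the % scale 0 is the no-effect control and ±100 the full control effect; actives lower thioflavin S fluorescence by blocking filaments or displacing dye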
# Target sequence (P10636 whole entry, looked up): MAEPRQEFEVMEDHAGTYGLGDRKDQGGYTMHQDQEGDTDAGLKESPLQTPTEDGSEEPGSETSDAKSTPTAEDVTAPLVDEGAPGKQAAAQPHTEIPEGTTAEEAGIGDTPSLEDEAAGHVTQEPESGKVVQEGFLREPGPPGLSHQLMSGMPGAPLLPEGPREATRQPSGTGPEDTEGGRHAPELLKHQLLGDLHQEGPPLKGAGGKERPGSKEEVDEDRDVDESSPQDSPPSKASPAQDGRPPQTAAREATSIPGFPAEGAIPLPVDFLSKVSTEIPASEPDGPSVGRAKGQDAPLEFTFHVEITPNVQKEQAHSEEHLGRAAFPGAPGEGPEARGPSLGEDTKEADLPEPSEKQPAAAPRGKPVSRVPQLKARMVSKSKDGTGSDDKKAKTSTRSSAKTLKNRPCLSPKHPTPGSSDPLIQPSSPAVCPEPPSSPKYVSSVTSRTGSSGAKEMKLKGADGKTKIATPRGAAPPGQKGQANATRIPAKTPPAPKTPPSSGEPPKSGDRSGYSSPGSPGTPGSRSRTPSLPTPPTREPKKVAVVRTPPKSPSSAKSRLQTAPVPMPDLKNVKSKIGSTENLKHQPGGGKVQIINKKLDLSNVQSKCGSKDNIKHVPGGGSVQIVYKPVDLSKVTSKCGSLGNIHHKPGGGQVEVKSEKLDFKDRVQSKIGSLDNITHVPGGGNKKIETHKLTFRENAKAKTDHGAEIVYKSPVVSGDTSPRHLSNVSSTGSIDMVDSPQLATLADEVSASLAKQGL
#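 Recombinant tau protein (human, 1 uM final) plus 30 uM ODS in HEPES pH 7.4 with NaCl, DTT and thioflavine S. Compound present from the start; fluorescence at 510 nm after 15 h, 37 C.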
# HEK293 cAMP cs: counter-screen for TSHR agonists: cAMP increase in parental HEK293; actives 2.5% (n = 73,000); parental HEK293 CNG cAMP sensor, membrane potential fluorescence; Potency, µM (doses to about 57.1 µM), inactives show top-dose activation, most hits filed as activators; further: potency means the concentration at half of the fitted maximal effect; % of control where 0% means no effect; nearly all actives have a fitted effect of over 55% in size
#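 Parental HEK 293 cells stably expressing a modified CNG channel (no TSHR) report cAMP rise as membrane depolarization. Membrane potential dye with 100 uM RO 20-1724 was loaded for 60 min at room temperature, then compound added for 30 min; fluorescence read at 590 nm.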
# Bst PK mod: alters activity of Bacillus stearothermophilus pyruvate kinase; Potency, µM; purified pyruvate kinase, luminescence ATP production; ribose 5-phosphate activator present at AC10; actives 1.2% (n = 51,000); in the data active means potency below about 11 µM; inconclusive means mostly about 12 µM to 25 µM;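 the screen sought inhibitors and activators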;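 further: potency means the concentration at half of the fitted maximal effect; scaled between full activation by ribose 5 phosphate and full inhibition by luteolin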
# TSHR agonist: activates the human thyroid stimulating hormone receptor; P16473; HEK293-CNG-TSHR cells (CNG channel as cAMP sensor), membrane potential dye, cAMP; actives 0.48% (n = 73,000); Potency, µM (highest dose often 57.1 µM), for the others: at the top dose activation, actives largely listed as activators; AID 926; active means well fitted activation curve with a large enough effect in the main read-out, with a control signal flat, not every such curve was filed as active; inconclusive means small, poorly fitted or top-dose-only effect, or a change in a side signal; inactive means no such curve, though single readings can be large or run the other way; % of control where 0% means no effect;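 further: the control signal comes from parental cells without the receptor; potency means the concentration at half of the fitted maximal effect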
#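 cAMP rise detected as CNG-channel membrane depolarization by fluorescent dye (emission 590 nm), 30 min after compound, following 60 min dye loading containing 100 uM RO 20-1724 at room temperature. Cells: TSHR/CNG HEK 293, with parental CNG HEK 293 as control.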
# HEK293 cAMP cnt: counter-screen for TSH receptor agonists: cAMP in parental HEK293 cells | parental HEK293 CNG biosensor, cAMP membrane potential fluorescence | AID 953 | activity change, negative = inhibition, % at 32.9 µM | 150 tested, under 10 active | shares compounds with TSHR agonist
# * hit, by the source's call; i = inactive; u = inconclusive; x = no result shown; [ ] = another dose, or the depositor's remark. Unless noted, the call rests on the fitted dose curve; in most records, active means well fitted curve in the direction sought with a large enough effect; inconclusive means small, poorly fitted or top-dose-only effect, or another doubt; inactive means no such curve, though single readings can be large; an effect the other way counts as inactive or inconclusive.
SMILES,ERK AVP block,FLuc inh,Tau fil binding,HEK293 cAMP cs,Bst PK mod,TSHR agonist,HEK293 cAMP cnt
COC(=O)c1ccc(CSc2nc(-c3ccc(OC)cc3)nc3c2c(=O)n(C)c(=O)n3C)o1,9.4%,1.5%,-2.3%,10.6%,>57,5.3%,x
COc1ccc(-c2cc(C(=O)N3CCOCC3)no2)cc1OC,-4.7%,-7.5%,3.7%,2.9%,>57,-2.1%[11.4 µM],x
N[C@H](COP(=O)(O)O)C(=O)O,x,0.9%,-7.8%,2.2%,x,11.0%,x
COc1ccc(-c2cc(C(F)F)n3ncc(C(=O)N4CCN(C(=O)c5ccco5)CC4)c3n2)cc1,-20.0%,0.4%,-13.7%,5.9%,x,x,x
O=C1CC(c2ccco2)CC2=C1C(c1ccccc1)n1nc(C(F)(F)F)nc1N2 (stereo not given),7.4%,-1.2%,21.3%,9.8%,>57,0.631µM*,-7.2
Cc1onc(-c2ccccc2)c1C(=O)N1CCCSC1=Nc1ccccc1,-3.6%,-2.7%,5.7%,u,>57,u,18.9
Cc1ccccc1NC(=O)Cn1c(C)nc2ccc(NC(=O)C3CC3)cc2c1=O,-5.6%,-2.1%,-4.3%,-0.4%,>57,-4.3%,x
COCC(=O)N1CCC2(CCCN(C(=O)Nc3cccc(F)c3)C2)CC1,0.5%,0.2%[11.4 µM],-4.5%,4.6%,x,x,x
Cc1ccc2[nH]c(=O)c(C(c3nnnn3C3CCCC3)N(Cc3cccnc3)Cc3ccco3)cc2c1 (stereo not given),13.3%,0.3%,-15.7%,u,>57,u,x
Cc1occc1-c1nnc(SCC(=O)NCc2ccc3c(c2)OCO3)n1CC(C)C,-6.4%,4.6%,-14.6%,29.2%,>57,15.8µM*,9.8
COc1cccc(/C=N/n2c(C)c3c(C)nnc(C)c3c2C)c1O,5.6%,2.0%,6.7%,22.9%,>57,x,x
Cc1cc(C)nc(N(C#N)CC(=O)N2CCC(C(N)=O)CC2)n1,-7.0%,7.94µM*,8.4%,0.7%,u,x,-13.4
CC1(C)CC2CC(C)(CN2S(=O)(=O)c2ccc(N)cc2)C1 (stereo not given),20.3%,3.1%,-5.6%,6.8%,x,25.1µM*,-5.1
Cc1ccc(N(CC(=O)NCc2ccco2)S(=O)(=O)c2ccccc2)cc1,18.4%,-0.3%,-1.8%,u,x,u,-6.8
CSc1nc(NC(C)(C)C)nc(Oc2ccc(=O)[nH]n2)n1,-22.0%,1.1%,7.3%,-0.4%,>57,25.1µM*,-2.8
COc1cc2c(N3CCOCC3)cc(O)c(CC(=O)Nc3ccccc3)c2cc1OC,1.7%,0.3%,11.6%,25.5%,>57,31.6µM*,-10.7
COc1ccc(Nc2nc3ccccc3c(=O)s2)c(OC)c1,0.1%,1.6%,2.5%,-1.2%,>57,1.9%,x
O=C(Nc1ccc(Cl)cc1C(=O)O)c1ccc2c(c1)C(=O)N(Cc1ccco1)C2=O,3.8%,-1.7%,u,-18.7%,x,-14.4%,x
CC(=O)c1cc2c(cc1NC(=O)Nc1cccc(Cl)c1)OCCO2,u,-5.1%,162.1%,9.3%,>57,11.8%,x
Cc1oc(-c2cccc(Cl)c2)nc1CN1CCCC(C(=O)NC(C)c2ccc3c(c2)OCCO3)C1 (stereo not given),u,1.5%,264.0%,9.0%,x,5.3%,8.8[25.6 µM]
C=CCn1cnc2c(c1=O)c1nc3ccccc3nc1n2-c1ccccc1,3.3%,-3.7%,-11.0%,0.5%,>57,-1.2%,x
Cc1cccc(C)c1NC(=O)Cn1cnc2c(=O)n(C)c(=O)n(C)c21,8.2%,0.4%,5.1%,1.8%,>57,5.6%,x
O=C1c2ccccc2C(=O)N1Cc1nc(-c2ccncc2)no1,-3.7%,0.0%,-14.1%,13.5%,>57,14.1%,x
O=C(C1COc2ccccc2O1)N1CCCC1 (stereo not given),4.2%,1.6%,11.7%,-2.1%,x,-1.3%,-1.9[25.6 µM]
COc1ccc(Nc2nc(C)c3ccccc3n2)cc1,u,u,-19.1%,4.0%,u,5.1%,x
SMILES,ERK AVP block,FLuc inh,Tau fil binding,HEK293 cAMP cs,Bst PK mod,TSHR agonist,HEK293 cAMP cnt
CCOc1ccc(OCC)c(NC(=O)CSc2nc3ccccc3c(=O)n2C)c1,2.9%,6.4%,8.7%,u,>57,u,x
O=C1c2ccccc2C(=O)N1Cc1nc(-c2ccccc2)no1,5.7%,2.2%,-2.1%,4.3%,>11.4,20.7%,21.1[25.6 µM]
COC(=O)[C@@]1(Cc2ccc(F)cc2)[C@H]2c3cc(C(=O)N4CCCC4)n(CCc4ccccn4)c3C[C@H]2CN1C(=O)c1ccccc1,-0.8%,x,1.3%,u,x,u,x
O=c1nc2n(c3c1oc1ccccc13)Cc1ccccc1-2,8.5%,1.8%,-3.9%,-4.2%,i,3.2%,x
Cc1ccc2nc(SCC(=O)O)nc(C)c2c1,16.6%,2.0%,-10.8%,6.1%,>57,-6.5%,13.0[25.6 µM]
O=C(CN(c1ccc2c(c1)OCCO2)S(=O)(=O)c1ccccc1)NCc1ccco1,-17.6%,0.8%,-0.8%,0.8%,>57,25.1µM*,7.0
COc1cc(C(=O)Nc2ccc3c(c2)OCCO3)c(-n2cnnn2)cc1OC,-13.9%,2.7%,1.3%,-12.7%,>57,9.7%,x
O=C(c1ccco1)N1CCC2(CC1)CCN(c1ccccc1)CC2,-5.8%,0.3%[11.4 µM],u,-16.6%,x,9.7%,x
Cn1cccc1Cc1nnc(SCC(N)=O)n1CCc1ccccc1,-28.0%,1.6%,7.9%,3.1%,x,4.1%,3.1[25.6 µM]
c1ccc(-n2cnc3cc(NCc4ccncc4)ccc32)cc1,u,-20.8%,-16.8%,-1.1%,x,-8.5%,1.1[25.6 µM]
COc1cc(OC)cc(-c2nnc(SCC(=O)N(C(C)C)C(C)C)o2)c1,-0.1%,0.3%,6.7%,24.2%,>57,25.1µM*,16.6
O=C(c1ccc(Br)o1)N(Cc1ccccc1)c1ccccn1,u,-0.4%,-9.4%,u,x,u,4.0
COc1cccc(-c2nc(-c3ccc(NC(=O)c4cccnc4)cc3)no2)c1,7.3%,0.7%,13.8%,-2.4%,>57,-3.5%,x
COC(=O)c1ccc(C(NC(=O)OCc2ccccc2)/C(=C/[C@@H](C)C(=O)N(C)Cc2cccnc2)c2cccnc2)cc1 (stereo not given in full),-12.1%,x,17.2%,-6.5%,x,6.3%,x
Brc1ccc(Oc2nnnn2-c2ccccc2)cc1,21.8%,0.0%,-6.0%,21.4%,x,25.1µM*,20.2
CN(Cc1ccco1)C(=O)Cn1c(=O)oc2cc(S(=O)(=O)NCc3ccccc3)ccc21,19.2%,0.8%,2.6%,12.2%,x,25.1µM*,-3.7
COc1cccc(C2CC(c3ccccc3OC)n3nc(N)nc3N2)c1 (stereo not given),-12.4%,-4.6%,4.3%,8.5%,x,4.7%,6.0[25.6 µM]
CC(C)CCNC(=O)CCn1nc(-c2ccccc2)ccc1=O,-19.5%,1.7%,7.9%,3.3%,>57,8.8%,x

# High-throughput results as filed in PubChem.
